Source: PubChem BioAssay (NCATS)
Inconclusive results are not listed. Entries that show only a call come without a potency. Active and inactive are the calls of the source. The call rests on the fitted dose curve; in most records, active means well fitted inhibition curve with a large enough effect; inconclusive means small, poorly fitted or top-dose-only effect; inactive means flat fitted curve, though single readings scatter.

Experiments:
[1] = molecular target: Glutathione peroxidase 1 (Homo sapiens) (UniProt P07203); assay: Primary qHTS Assay for Inhibitors of Recombinant Selenoprotein Glutathione Peroxidase 1 (GPX1) (AID 1845191); settings: recombinant GPX1, GR-coupled NADPH fluorescence, 15 min; series mostly up to 48.8 µM
Procedure, shortened: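 GR-coupled readout: NADPH consumption tracked by fluorescence, ex 340/em 450 nm, at t=0 and after 15 min at RT. Final mix 10 nM GPX1, 1 mM GSH, 0.5 mM CHP, 0.5 mM NADPH, 100 nM GR, 0.01% BSA, following 30 min enzyme–compound preincubation.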

[2] = molecular target: Phospholipid hydroperoxide glutathione peroxidase GPX4 (Homo sapiens) (UniProt P36969); assay: Primary qHTS Assay for Inhibitors of Recombinant Selenoprotein Glutathione Peroxidase 4 (GPX4) (AID 1845192); settings: recombinant GPX4, GR-coupled NADPH fluorescence, 15 min; series mostly up to 50 µM
Procedure, shortened: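 Steps: GPX4 plus compound, 30 min RT; add GR/GSH/NADPH master mix; start with cumene hydroperoxide; read 340/450 nm fluorescence at 0 and 15 min. Finals were 200 nM GPX4, 1 mM GSH, 0.5 mM CHP, 0.5 mM NADPH, 100 nM GR.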
Further: nearly all actives have a fitted effect of over 65% in size.

Sequence of Phospholipid hydroperoxide glutathione peroxidase GPX4 (Homo sapiens) (P36969 whole entry, looked up): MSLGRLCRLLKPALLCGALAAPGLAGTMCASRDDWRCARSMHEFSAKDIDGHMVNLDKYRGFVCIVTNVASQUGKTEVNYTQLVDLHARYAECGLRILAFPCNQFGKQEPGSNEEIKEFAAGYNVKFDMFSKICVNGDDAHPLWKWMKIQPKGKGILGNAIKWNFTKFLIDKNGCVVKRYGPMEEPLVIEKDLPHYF
Sequence of Glutathione peroxidase 1 (Homo sapiens) (P07203 whole entry, looked up): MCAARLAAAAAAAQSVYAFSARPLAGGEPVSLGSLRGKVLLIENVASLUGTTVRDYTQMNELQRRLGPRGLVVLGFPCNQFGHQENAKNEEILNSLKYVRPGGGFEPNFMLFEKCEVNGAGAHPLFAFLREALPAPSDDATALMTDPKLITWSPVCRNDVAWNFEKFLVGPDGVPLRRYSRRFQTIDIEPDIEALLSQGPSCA

Cc1c(C)c2c(c(C)c1OC(=O)c1cccnc1)CC[C@@](C)(CCC[C@H](C)CCC[C@H](C)CCCC(C)C)O2
Potency [1]: inactive
Potency [2]: inactive

CCc1cccc(CC)c1NC(=O)CN(CC(=O)O)CC(=O)O
Potency [1]: inactive
Potency [2]: inactive

CC(C)(C)NCC(O)COc1cccc2c1CCC(=O)N2 (configuration not stated)
Potency [1]: inactive
Potency [2]: inactive

CC[C@H](C)[C@H](N)C(=O)O
Potency [1]: inactive
Potency [2]: inactive

Cc1ccsc1/C=C/C1=NCCCN1C
Potency [1]: inactive
Potency [2]: inactive

NS(=O)(=O)c1cc(-c2nn[nH]n2)c(NCc2cccs2)cc1Cl
Potency [1]: inactive
Potency [2]: inactive

O=C(O)c1ccc(OCCCOc2ccc(C(=O)O)cc2)cc1
Potency [1]: inactive
Potency [2]: inactive

CC(CN(C)C)C(C)(O)Cc1ccc(Cl)cc1 (configuration not stated)
Potency [1]: inactive
Potency [2]: inactive

CC(=O)Oc1cccc(C)c1
Potency [1]: inactive
Potency [2]: inactive

CCS(=O)(=O)CCn1c([N+](=O)[O-])cnc1C
Potency [1]: inactive
Potency [2]: inactive

CC1(C)S[C@@H]2[C@H](NC(=O)C(C(=O)O)c3ccccc3)C(=O)N2[C@H]1C(=O)O (some centres not stated)
Potency [1]: inactive
Potency [2]: inactive

C1CCN2C[C@@H]3C[C@@H](CN4CCCC[C@@H]34)[C@H]2C1
Potency [1]: inactive
Potency [2]: inactive

CC(C)NC[C@@H](O)COc1ccc(CC(N)=O)cc1
Potency [1]: inactive
Potency [2]: inactive

CCOc1ccc(C(=O)OCCN(CC)CC)cc1
Potency [1]: inactive
Potency [2]: inactive

CC[N+](C)(CC)CCOC(=O)C1c2ccccc2Oc2ccccc21
Potency [1]: inactive
Potency [2]: inactive

O=C(NCC(O)CO)c1c(I)c(C(=O)NCC(O)CO)c(I)c(N(CCO)C(=O)CO)c1I (configuration not stated)
Potency [1]: inactive
Potency [2]: inactive
